From the supplement of paper PMC10849652
The full data set covers some 7,900 targets. This sample favours those with a hit. About 0.6% of all pairs of compound and target were hits.

compound: CO[C@H]1C[C@@H]2CC[C@@H](C)[C@@](O)(O2)C(=O)C(=O)N2CCCC[C@H]2C(=O)O[C@H]([C@H](C)C[C@@H]2CC[C@H](n3cnnn3)[C@H](OC)C2)CC(=O)[C@H](C)/C=C(\C)[C@@H](O)[C@@H](OC)C(=O)[C@H](C)C[C@H](C)/C=C/C=C/C=C/1C [zotarolimus]; test: log2 fold change, soluble protein after heating vs DMSO (PISA); higher = thermal stabilisation; K562 cells, 10 uM, 30 min; active = over 0.2 and 3.5 SD of the protein, either way, in both replicates (recomputed)
Procedure, shortened: (§1)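 Aliquots of K562 cells (2×10^6 cells/mL) treated with 10 μM compound for 30 min were heated for 3 min over 48°C-58°C. After pooling and extraction in PBS with 0.5% NP-40 at 4°C, soluble protein from a 21,000xg, 90 min spin was quantified by TMTpro 16plex LC-MS/MS with channel sums equalised. Thermal stability is expressed against control samples, from duplicates, as a log2 fold change.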

Chain of UniProt Q9BV94 (Q9BV94 whole entry, looked up): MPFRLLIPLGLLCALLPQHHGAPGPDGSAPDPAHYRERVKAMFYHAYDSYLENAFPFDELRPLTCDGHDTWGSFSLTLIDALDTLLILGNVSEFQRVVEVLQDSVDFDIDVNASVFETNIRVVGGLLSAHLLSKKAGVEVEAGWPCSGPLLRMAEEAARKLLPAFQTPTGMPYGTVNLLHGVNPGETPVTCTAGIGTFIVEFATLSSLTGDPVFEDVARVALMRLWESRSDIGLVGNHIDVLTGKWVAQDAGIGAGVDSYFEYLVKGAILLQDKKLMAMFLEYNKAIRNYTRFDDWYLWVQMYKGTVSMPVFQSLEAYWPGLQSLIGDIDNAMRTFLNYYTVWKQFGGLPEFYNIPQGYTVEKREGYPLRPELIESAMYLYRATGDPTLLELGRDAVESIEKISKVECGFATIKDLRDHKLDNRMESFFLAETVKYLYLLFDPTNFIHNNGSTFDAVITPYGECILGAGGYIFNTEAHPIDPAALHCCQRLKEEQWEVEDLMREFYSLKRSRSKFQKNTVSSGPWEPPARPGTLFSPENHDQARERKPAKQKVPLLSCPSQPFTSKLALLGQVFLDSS
Chain of UniProt Q9NYP7 (Q9NYP7 whole entry, looked up): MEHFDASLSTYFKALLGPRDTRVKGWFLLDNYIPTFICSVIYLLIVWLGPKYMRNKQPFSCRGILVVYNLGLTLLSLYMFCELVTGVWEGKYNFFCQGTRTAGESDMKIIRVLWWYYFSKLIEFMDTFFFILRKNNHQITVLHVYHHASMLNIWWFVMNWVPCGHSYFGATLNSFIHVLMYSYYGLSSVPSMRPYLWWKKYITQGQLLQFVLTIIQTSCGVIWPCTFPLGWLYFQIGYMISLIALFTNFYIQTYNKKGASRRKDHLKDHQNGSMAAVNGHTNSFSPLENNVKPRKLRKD
Chain of UniProt Q13409 (Q13409 whole entry, looked up): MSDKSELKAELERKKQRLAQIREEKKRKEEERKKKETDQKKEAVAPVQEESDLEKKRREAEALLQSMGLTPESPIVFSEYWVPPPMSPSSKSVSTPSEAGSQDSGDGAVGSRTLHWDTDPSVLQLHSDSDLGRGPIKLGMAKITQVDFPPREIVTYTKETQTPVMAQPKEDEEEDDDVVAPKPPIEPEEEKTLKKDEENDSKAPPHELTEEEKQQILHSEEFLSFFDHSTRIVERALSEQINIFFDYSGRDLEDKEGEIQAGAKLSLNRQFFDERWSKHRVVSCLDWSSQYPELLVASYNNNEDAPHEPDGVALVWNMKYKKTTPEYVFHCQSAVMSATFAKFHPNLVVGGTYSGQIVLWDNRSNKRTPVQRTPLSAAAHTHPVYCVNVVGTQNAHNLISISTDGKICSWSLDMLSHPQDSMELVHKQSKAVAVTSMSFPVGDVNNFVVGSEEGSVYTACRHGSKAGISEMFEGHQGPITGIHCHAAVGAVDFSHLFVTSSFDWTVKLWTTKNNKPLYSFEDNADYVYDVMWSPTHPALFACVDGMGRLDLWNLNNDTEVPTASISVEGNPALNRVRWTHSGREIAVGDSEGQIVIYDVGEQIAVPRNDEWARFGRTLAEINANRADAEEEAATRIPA
Chain of UniProt Q9HBU6 (Q9HBU6 whole entry, looked up): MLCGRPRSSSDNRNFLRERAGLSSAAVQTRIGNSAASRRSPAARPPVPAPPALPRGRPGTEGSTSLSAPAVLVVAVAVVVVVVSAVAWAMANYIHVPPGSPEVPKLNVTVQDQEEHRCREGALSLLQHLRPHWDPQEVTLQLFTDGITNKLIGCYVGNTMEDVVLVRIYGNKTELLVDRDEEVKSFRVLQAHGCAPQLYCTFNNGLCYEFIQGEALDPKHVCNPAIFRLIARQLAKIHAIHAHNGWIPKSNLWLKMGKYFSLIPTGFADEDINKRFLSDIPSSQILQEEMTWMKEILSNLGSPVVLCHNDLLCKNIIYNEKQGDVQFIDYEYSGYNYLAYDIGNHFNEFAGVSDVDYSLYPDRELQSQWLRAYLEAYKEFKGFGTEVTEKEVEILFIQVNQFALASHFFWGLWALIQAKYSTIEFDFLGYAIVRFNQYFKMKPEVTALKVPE
Chain of UniProt Q9BQI3 (Q9BQI3 whole entry, looked up): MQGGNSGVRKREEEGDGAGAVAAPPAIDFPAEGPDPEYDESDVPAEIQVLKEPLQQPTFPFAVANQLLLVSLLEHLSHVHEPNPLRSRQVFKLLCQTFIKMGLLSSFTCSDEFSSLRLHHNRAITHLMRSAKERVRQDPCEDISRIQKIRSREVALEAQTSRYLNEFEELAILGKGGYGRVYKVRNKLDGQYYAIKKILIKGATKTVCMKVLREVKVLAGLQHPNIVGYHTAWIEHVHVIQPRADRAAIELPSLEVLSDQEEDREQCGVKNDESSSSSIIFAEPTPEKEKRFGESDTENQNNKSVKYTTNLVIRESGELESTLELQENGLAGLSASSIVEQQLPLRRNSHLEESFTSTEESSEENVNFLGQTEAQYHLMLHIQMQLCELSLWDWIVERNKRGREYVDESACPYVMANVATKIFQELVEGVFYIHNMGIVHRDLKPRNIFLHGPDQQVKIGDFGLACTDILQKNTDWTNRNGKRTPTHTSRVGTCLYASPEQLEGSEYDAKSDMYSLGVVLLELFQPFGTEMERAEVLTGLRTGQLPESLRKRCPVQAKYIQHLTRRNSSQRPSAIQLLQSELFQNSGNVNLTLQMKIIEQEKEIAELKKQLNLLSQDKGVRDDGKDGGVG
Chain of UniProt P41091 (P41091 whole entry, looked up): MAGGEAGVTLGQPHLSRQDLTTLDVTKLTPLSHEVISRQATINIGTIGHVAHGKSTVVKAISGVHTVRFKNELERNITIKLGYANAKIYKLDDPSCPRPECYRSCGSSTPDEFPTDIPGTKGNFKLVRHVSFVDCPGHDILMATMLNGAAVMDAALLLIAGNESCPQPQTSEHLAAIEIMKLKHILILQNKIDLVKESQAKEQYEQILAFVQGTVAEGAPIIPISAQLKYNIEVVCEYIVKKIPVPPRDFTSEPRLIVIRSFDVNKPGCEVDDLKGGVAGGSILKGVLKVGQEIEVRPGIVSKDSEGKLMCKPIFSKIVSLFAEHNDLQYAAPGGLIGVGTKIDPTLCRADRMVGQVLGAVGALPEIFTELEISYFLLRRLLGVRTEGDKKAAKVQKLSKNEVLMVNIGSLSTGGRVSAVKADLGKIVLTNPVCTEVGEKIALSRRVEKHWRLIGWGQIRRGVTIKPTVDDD
Chain of UniProt P34913 (P34913 whole entry, looked up): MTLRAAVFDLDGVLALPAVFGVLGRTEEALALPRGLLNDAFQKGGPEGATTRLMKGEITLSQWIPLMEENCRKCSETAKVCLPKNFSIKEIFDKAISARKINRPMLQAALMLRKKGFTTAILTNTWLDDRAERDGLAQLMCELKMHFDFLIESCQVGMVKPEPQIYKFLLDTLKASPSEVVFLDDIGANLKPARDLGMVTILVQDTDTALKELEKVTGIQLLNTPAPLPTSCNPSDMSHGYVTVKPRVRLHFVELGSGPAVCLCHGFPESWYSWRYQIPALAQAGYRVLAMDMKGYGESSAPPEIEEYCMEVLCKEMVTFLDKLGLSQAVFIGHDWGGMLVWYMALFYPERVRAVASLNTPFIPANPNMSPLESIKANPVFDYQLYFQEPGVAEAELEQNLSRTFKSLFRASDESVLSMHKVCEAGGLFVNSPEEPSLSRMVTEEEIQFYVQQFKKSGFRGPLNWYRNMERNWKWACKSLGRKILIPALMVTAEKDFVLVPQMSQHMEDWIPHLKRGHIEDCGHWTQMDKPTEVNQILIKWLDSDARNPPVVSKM
Chain of UniProt O60888 (O60888 whole entry, looked up): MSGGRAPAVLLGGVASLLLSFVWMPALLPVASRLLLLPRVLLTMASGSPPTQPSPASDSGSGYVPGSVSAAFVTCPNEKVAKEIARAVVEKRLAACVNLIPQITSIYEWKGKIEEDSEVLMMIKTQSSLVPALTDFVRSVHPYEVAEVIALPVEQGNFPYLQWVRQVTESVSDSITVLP
Chain of UniProt O94905 (O94905 whole entry, looked up): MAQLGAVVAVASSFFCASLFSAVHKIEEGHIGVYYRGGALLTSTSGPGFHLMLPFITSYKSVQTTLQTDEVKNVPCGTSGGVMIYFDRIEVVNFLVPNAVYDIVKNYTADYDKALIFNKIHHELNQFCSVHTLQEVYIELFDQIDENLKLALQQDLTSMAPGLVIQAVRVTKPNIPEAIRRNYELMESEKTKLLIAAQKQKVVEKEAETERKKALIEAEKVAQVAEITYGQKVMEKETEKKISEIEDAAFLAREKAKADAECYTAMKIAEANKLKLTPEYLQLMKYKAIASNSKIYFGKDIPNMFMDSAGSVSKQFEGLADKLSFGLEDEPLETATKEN
Chain of UniProt Q9NWS6 (Q9NWS6 whole entry, looked up): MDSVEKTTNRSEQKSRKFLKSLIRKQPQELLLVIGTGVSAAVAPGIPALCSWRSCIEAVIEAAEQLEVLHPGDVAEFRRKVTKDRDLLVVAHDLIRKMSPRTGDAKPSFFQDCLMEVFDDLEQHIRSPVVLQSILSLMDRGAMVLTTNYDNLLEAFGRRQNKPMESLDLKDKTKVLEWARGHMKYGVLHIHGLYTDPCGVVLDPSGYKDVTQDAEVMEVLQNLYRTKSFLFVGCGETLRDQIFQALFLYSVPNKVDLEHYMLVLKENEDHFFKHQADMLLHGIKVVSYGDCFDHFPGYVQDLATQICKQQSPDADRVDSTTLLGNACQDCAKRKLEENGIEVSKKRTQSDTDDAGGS
Chain of UniProt O15121 (O15121 whole entry, looked up): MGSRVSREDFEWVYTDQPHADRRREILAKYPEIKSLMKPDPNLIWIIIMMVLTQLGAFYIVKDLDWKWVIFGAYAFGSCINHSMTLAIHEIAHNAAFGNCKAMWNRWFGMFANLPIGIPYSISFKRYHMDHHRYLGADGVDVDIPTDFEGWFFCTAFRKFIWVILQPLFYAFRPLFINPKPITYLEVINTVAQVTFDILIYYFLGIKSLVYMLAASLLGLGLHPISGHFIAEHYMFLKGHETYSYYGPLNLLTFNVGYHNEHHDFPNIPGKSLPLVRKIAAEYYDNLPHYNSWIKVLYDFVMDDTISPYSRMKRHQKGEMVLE
Chain of UniProt Q96GE9 (Q96GE9 whole entry, looked up): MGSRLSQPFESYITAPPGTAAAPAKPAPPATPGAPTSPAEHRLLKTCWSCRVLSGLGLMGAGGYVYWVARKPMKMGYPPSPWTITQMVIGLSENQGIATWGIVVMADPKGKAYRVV

Row | Target | log2 fold change
1 | DNAH10 (UniProt Q8IVF4) | -0.046 (inactive)
2 | DOCK8 (UniProt Q8NF50) | 0.083 (inactive)
3 | ERCC6 (UniProt Q03468) | 0.102 (inactive)
4 | ETNK1 (UniProt Q9HBU6) | 0.016 (inactive)
5 | DYNC1I2 isoform 5 (UniProt Q13409) | 0.025 (inactive)
6 | CUX1 isoform 3 (UniProt P39880) | -0.002 (inactive)
7 | CWF19L2 (UniProt Q2TBE0) | -0.025 (inactive)
8 | EIF2S3 (UniProt P41091) | 0 (inactive)
9 | CUTA isoform 2 (UniProt O60888) | -0.159 (inactive)
10 | EIF2AK1 (UniProt Q9BQI3) | -0.057 (inactive)
11 | DNAH5 (UniProt Q8TE73) | 0.024 (inactive)
12 | EPHX2 (UniProt P34913) | -0.017 (inactive)
13 | EDEM2 (UniProt Q9BV94) | 0.022 (inactive)
14 | ELOVL5 isoform 2 (UniProt Q9NYP7) | -0.041 (inactive)
15 | DAXX (UniProt Q9UER7) | 0.055 (inactive)
16 | CTSS (UniProt P25774) | -0.081 (inactive)

compound: COc1cc(C(=O)O)ccc1NC(=O)[C@@H]1N[C@@H](CC(C)(C)C)[C@](C#N)(c2ccc(Cl)cc2F)[C@H]1c1cccc(Cl)c1F [idasanutlin]; test: as above
Procedure, shortened: as §1

Row | Target | log2 fold change
17 | CTNNB1 (UniProt P35222) | -0.056 (inactive)
18 | DENND10 (UniProt Q8TCE6) | 0.003 (inactive)
19 | EXOSC10 (UniProt Q01780) | 0.01 (inactive)
20 | EXOC4 (UniProt Q96A65) | -0.052 (inactive)
21 | DEGS1 (UniProt O15121) | 0.039 (inactive)
22 | DDX27 (UniProt Q96GQ7) | 0.246 (inactive)
23 | EDC4 (UniProt Q6P2E9) | 0.044 (inactive)
24 | CTSV (UniProt O60911) | -0.036 (inactive)
25 | CYB561A3 isoform 2 (UniProt Q8NBI2) | -0.066 (inactive)
26 | DCP2 (UniProt Q8IU60) | 0.167 (inactive)
27 | ERLIN2 (UniProt O94905) | 0.09 (inactive)
28 | DPYSL2 (UniProt Q16555) | 0.029 (inactive)
29 | ELAC1 (UniProt Q9H777) | 0.122 (inactive)
30 | FAM50A (UniProt Q14320) | -0.025 (inactive)
31 | FAM118A (UniProt Q9NWS6) | -0.323 (inactive)
32 | DIP2A (UniProt Q14689) | -0.047 (inactive)
33 | EZH2 isoform 2 (UniProt Q15910) | 0.073 (inactive)
34 | DHRS13 (UniProt Q6UX07) | 0.057 (inactive)

Row | Target | log2 fold change
35 | FAM193B (UniProt Q96PV7) | 0.311 (inactive)
36 | ECPAS (UniProt Q5VYK3) | -0.127 (inactive)
37 | DMAC1 (UniProt Q96GE9) | -0.339 (inactive)
38 | ELF1 (UniProt P32519) | 0.089 (inactive)
39 | DOCK8 (UniProt Q8NF50) | 0.217 (inactive)
40 | ERCC6 (UniProt Q03468) | -0.14 (inactive)
41 | ETNK1 (UniProt Q9HBU6) | -0.105 (inactive)
42 | DYNC1I2 isoform 5 (UniProt Q13409) | 0.025 (inactive)
43 | CUX1 isoform 3 (UniProt P39880) | 0.012 (inactive)
44 | CWF19L2 (UniProt Q2TBE0) | 0.124 (inactive)
45 | EIF2S3 (UniProt P41091) | 0.07 (inactive)
46 | CUTA isoform 2 (UniProt O60888) | 0.002 (inactive)
47 | EIF2AK1 (UniProt Q9BQI3) | -0.035 (inactive)
48 | EPHX2 (UniProt P34913) | -0.089 (inactive)
49 | EDEM2 (UniProt Q9BV94) | -0.154 (inactive)
50 | ELOVL5 isoform 2 (UniProt Q9NYP7) | -0.224 (inactive)
51 | DAXX (UniProt Q9UER7) | -0.067 (inactive)

compound: COc1cc(Nc2ncc3c(n2)-c2ccc(Cl)cc2C(c2c(F)cccc2OC)=NC3)ccc1C(=O)O [alisertib]; test: as above
Procedure, shortened: as §1

Row | Target | log2 fold change
52 | CTNNB1 (UniProt P35222) | -0.084 (inactive)
53 | DENND10 (UniProt Q8TCE6) | -0.065 (inactive)
54 | EXOSC10 (UniProt Q01780) | -0.002 (inactive)
55 | EXOC4 (UniProt Q96A65) | -0.002 (inactive)
56 | DEGS1 (UniProt O15121) | 0.028 (inactive)
57 | DDX27 (UniProt Q96GQ7) | 0.415 (inactive)
58 | EDC4 (UniProt Q6P2E9) | -0.028 (inactive)
59 | CTSV (UniProt O60911) | -0.042 (inactive)
60 | CYB561A3 isoform 2 (UniProt Q8NBI2) | 0.041 (inactive)
61 | ERLIN2 (UniProt O94905) | -0.085 (inactive)
62 | DPYSL2 (UniProt Q16555) | 0.093 (inactive)
63 | FAM50A (UniProt Q14320) | -0.003 (inactive)
64 | FAM118A (UniProt Q9NWS6) | 0.383 (inactive)
65 | DIP2A (UniProt Q14689) | 0.357 (inactive)
66 | DNAJC24 (UniProt Q6P3W2) | 0.045 (inactive)
67 | EZH2 isoform 2 (UniProt Q15910) | -0.209 (inactive)

Row | Target | log2 fold change
68 | DHRS13 (UniProt Q6UX07) | -0.011 (inactive)
69 | ECPAS (UniProt Q5VYK3) | -0.001 (inactive)
70 | DMAC1 (UniProt Q96GE9) | -0.174 (inactive)
71 | DNAH10 (UniProt Q8IVF4) | -0.042 (inactive)
72 | DOCK8 (UniProt Q8NF50) | -0.029 (inactive)
73 | ERCC6 (UniProt Q03468) | 0.102 (inactive)
74 | ETNK1 (UniProt Q9HBU6) | -0.045 (inactive)
75 | DYNC1I2 isoform 5 (UniProt Q13409) | -0.051 (inactive)
76 | CUX1 isoform 3 (UniProt P39880) | -0.047 (inactive)
77 | EIF2S3 (UniProt P41091) | -0.068 (inactive)
78 | CUTA isoform 2 (UniProt O60888) | -0.055 (inactive)
79 | EIF2AK1 (UniProt Q9BQI3) | 0.032 (inactive)
80 | DNAH5 (UniProt Q8TE73) | 0.011 (inactive)
81 | EPHX2 (UniProt P34913) | -0.053 (inactive)
82 | EDEM2 (UniProt Q9BV94) | -0.441 (active)
83 | ELOVL5 isoform 2 (UniProt Q9NYP7) | -0.026 (inactive)
